Sampled rows, rich in hits. Any-hit rate of the full collection: about 7.8%.
HCV inhibitor = blocks hepatitis C virus; 340,000 tested, 3.4% active; Huh7.5.1 HCVcc-Cre infection, luciferase reporter, 44 h; AID 651820; Potency, µM (top dose mostly 41.8 µM), without a hit: at the top dose activity change, negative = inhibition, usual class: inhibitors; active = well fitted inhibition curve with a large enough effect; inconclusive = small, poorly fitted or top-dose-only effect, or another doubt; inactive = no such curve, though single readings can be large or run the other way; also: potency is read from the fitted curve at half-maximal effect
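Reporter virus HCVcc-Cre (~0.5 moi) infects cells exposed to compound; seeding density 1,000 cells/well with 4 h settling beforehand. Luminescence, 15 sec read, taken 44 h post-infection following a 15 min RT substrate incubation.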
VACV mCherry inh = inhibitors of vaccinia virus infection (mCherry reporter signal); Vaccinia virus mCherry reporter infection, fluorescence; Potency, µM (titrated, usually from 36.5 µM), inactives show at the top dose activity change, negative = inhibition, actives largely listed as inhibitors; 310,000 tested, 0.63% active; AID 720579; calls by dose curve; tested in A549 cells; also: potency is read from the fitted curve at half-maximal effect; nearly all actives have a fitted effect of over 35% in size
LASV entry inh = Lassa virus entry inhibition. Lassa virus pseudotype entry inhibition, cell reporter. Potency, µM (series often up to 37.9 µM), without a hit: at the top dose activity change, negative = inhibition, actives largely listed as inhibitors. 300,000 tested, 1.2% active. AID 540256; calls by dose curve; tested in HEK293 cells; also: potency is read from the fitted curve at half-maximal effect; nearly all actives have a fitted effect of over 50% in size
Vaccinia Venus = vaccinia inhibition (Venus reporter). AID 720580. Vaccinia virus Venus reporter expression, fluorescence. 330,000 tested, 0.46% active. Potency, µM (highest dose often 36.5 µM), for inactives: at the highest dose activity change, negative = inhibition, hits mostly inhibitors; calls by dose curve; tested in A549 cells; also: potency is read from the fitted curve at half-maximal effect; nearly all actives have a fitted effect of over 30% in size
HCMV inh = human cytomegalovirus inhibition. HFF cells, HCMV-luciferase reporter, 72 h; active compounds read low. activity change, negative = inhibition, % at 57.5 µM. 410,000 tested, 4.5% active. AID 1259415; in the data active = activity change below about -60%; inconclusive = no clear call, values can overlap the other calls; inactive = above about -39%
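Human foreskin fibroblasts infected with luciferase-reporter HCMV at MOI 1 PFU/cell, compounds at two doses. Luciferase measured 72 h post infection; normalized to buffer-only basal and Salinomycin (10uM) controls.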
Marburg entry inh = blocks Marburg virus binding to or entry into cells; Marburg virus pseudotyped entry inhibition, cell reporter; 300,000 tested, 1.8% active; Potency, µM (top dose mostly 37.8 µM), for the others: top-dose activity change, negative = inhibition, actives largely listed as inhibitors; calls by dose curve; tested in HEK293 cells; also: potency is read from the fitted curve at half-maximal effect
Numbers without * were called inactive; i = inactive; ? = inconclusive; · = no result given; [ ] = another dose, or the depositor's remark. % is scaled to controls: 0 for no effect and ±100 for the full control effect.

SMILES	HCV inhibitor	VACV mCherry inh	LASV entry inh	Vaccinia Venus	HCMV inh	Marburg entry inh
O=C(NCCCN1CCCC1)c1cc(Sc2ccc(F)cc2)nc2ccccc12	17%	-15%	·	-11%	-39	?
Cc1cccc(S(=O)(=O)Nc2cccc(-c3cn4ccsc4n3)c2)c1	?	·	?	?	-20	?
COc1ccc(C)cc1NC(=O)Cn1cc(S(=O)(=O)N2CCC(C)CC2)c2ccccc2c1=O	·	-22%	-22%[46.1 µM]	-13%	14	?
CCn1c(SCC(=O)Nc2cc3oc4ccccc4c3cc2OC)nnc1-c1cccs1	10µM*	-8%	?	-20%	-19	?
Cc1ccc(CC(=O)Nc2nc3ccccc3s2)cc1	-16%	-25%	?	-15%	-5	?
Brc1ccc(-c2ccc(/C=N/Nc3nc(N4CCOCC4)nc(N4CCOCC4)n3)o2)cc1	?	i	-12%[46.1 µM]	-4%	?	4µM*
CCc1nc(N)nc(N)c1-c1ccc(Cl)c(N=[N+]=[N-])c1	?	?	?	5.6µM*	-79*	?
Cn1nc(-c2ccccc2)c(CO)c1Oc1cccc(C(F)(F)F)c1	?	-23%	-19%	-18%	-4	17%[46.1 µM]
CCOc1ccc(C(CC(=O)O)NC(=O)c2ccco2)cc1OC (stereo not drawn)	12%	-16%[1.46 µM]	16%	-13%	-100*	14%
Clc1ccc(-c2noc(CSc3nnc(-c4ccncc4)n3-c3ccccc3)n2)cc1	4µM*	·	-28%	·	-101*	?
Cc1cc(C)nc(NC(N)=NCCc2ccccc2)n1	11µM*	?	?	?	-96*	7.1µM*
COc1ccc(S(=O)(=O)c2cc3cc(C(C)(C)C)cc(O)c3oc2=O)cc1	·	-17%	-4%[46.1 µM]	0%	3	-3%[46.1 µM]
CC1=CC(C)(C)Nc2ccc(OC(=O)CCN3C(=O)c4ccccc4C3=O)cc21	?	-5%	?	72%	-100*	?
COc1ccc(NC(=S)N(CCN2CCOCC2)Cc2ccccc2F)cc1	14%	-13%	?	-5%	-9	?
CC(C)NC(=O)C1CCN(C2CCN(C(=O)Cc3ccc4c(c3)OCO4)CC2)CC1	0%	-2%	-1%[46.1 µM]	-10%	-11	4%[46.1 µM]
O=C(Nc1ccc2nc(-c3ccco3)c(-c3ccco3)nc2c1)N1CCCCCC1	2.8µM*	i	-10%	-1%	·	-17%
CCOc1ccc(NC(=O)CSc2nc3c(oc4ccccc43)c(=O)n2-c2ccccc2C)cc1	·	-21%	·	-14%	-82*	?
Cc1ccc(C)n1C1C(=O)N(Cc2ccc(C(C)C)cc2)c2ccc(Cl)cc21 (stereo not drawn)	·	·	·	·	-17	·
COc1ccccc1N1CCN(c2nc(CNC(=O)C3CCOC(C)(C)C3)nc3ccccc23)CC1 (stereo not drawn)	·	-12%	·	-9%	·	·

High-throughput results as filed in PubChem BioAssay.
